In PubChem BioAssay (NCATS):
Unmarked numbers belong to inactive results. Active and inactive are the calls of the source. The rule behind the calls is not given here.

Tested on: HIV-1 nucleocapsid protein NCp7 (binding to TG oligonucleotide)
Test: HIV Nucleocapsid (AID 346);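 note: potency is for inhibitors that block NC binding and lower polarization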
Settings: HIV-1 NC / fluorescein-TGTGTGTG probe, fluorescence polarization
Method in brief: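 HIV-1 NC (100 nM) binding to fluorescein-labelled ssDNA TG4xF (10 nM) in Hepes pH 7.5, 250mM NaCl, 1uM ZnCl2, TCEP and 2-mercaptoethanol; compounds pin-transferred, 1 hr room temperature, fluorescence polarization read on CCD imager.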
Potency is the fitted concentration of half-maximal effect.

Structure (SMILES)	Potency
COCC(=O)N1CCC2(CC1)CN(C(=O)Nc1ccccc1)C2	> 20 µM
CC(=O)NCCNc1cc(-c2ccccc2CN(C)C)ncn1	> 20 µM
Cc1ccccc1-c1nccc(NCc2cccnc2)n1	> 20 µM
Cc1nc2cncnc2n(C2CC2)c1=O	> 20 µM
CS(=O)(=O)Nc1cccc(-c2cncnc2-n2ccnc2)c1	> 20 µM
O=C(Oc1ccccc1)N1CCC[C@@]2(CCN(c3ccncc3)C2)C1	> 20 µM
COc1cccc(Cn2c(=O)c(CCc3ccccc3)nc3cnc(N4CCN(C)CC4)nc32)c1	> 4 µM
O=c1c(-c2cc(F)cc(F)c2)nc2cnc(N3CCNCC3)nc2n1CCc1ccccc1	> 20 µM
c1csc(CNc2ncnc3ccc(-c4ccc5c(c4)OCO5)cc23)c1	> 20 µM
FC(F)(F)c1ccccc1-c1cncnc1Nc1ccccc1	> 20 µM
Cc1noc(C)c1-c1ccc2ncnc(NCc3cccs3)c2c1	> 20 µM
CCNc1ncc2nc(CCc3ccccc3)c(=O)n(C[C@H]3CCCO3)c2n1	> 20 µM
Cc1ccccc1-c1cncnc1Nc1ccccc1	> 20 µM
COc1cccc(-c2cc(NCCc3c[nH]c4ccc(OC)cc34)ncn2)c1	> 20 µM
COCCn1c(=O)c(-c2ccccc2)nc2cnc(Oc3cccc(Cl)c3)nc21	> 20 µM
COc1cccc(Cn2c(=O)c(CCc3ccccc3)nc3cnc(OC)nc32)c1	> 20 µM
Cc1noc(C)c1-c1nc(NCc2ccccc2)c2ccccc2n1	> 20 µM
CN(C)c1ncc2nc(-c3ccc(Cl)cc3)c(=O)n(CCC#N)c2n1	> 20 µM
Clc1ccccc1-c1ccc2ncnc(NCCN3CCOCC3)c2c1	> 20 µM
O=C(c1cnccn1)N1CCC2(CC1)CN(c1ccncc1)C2	> 20 µM

Structure (SMILES)	Potency
CN(C)c1ncc2nc(-c3cccs3)c(=O)n(C3CC3)c2n1	0.297 µM (active)
COc1ccc(-n2c(=O)c(-c3cccc(Cl)c3)nc3cncnc32)cc1	> 4 µM
COc1ncc2nc(-c3ccc(F)cc3)c(=O)n(Cc3ccc(F)cc3)c2n1	> 20 µM
O=S(=O)(c1ccccc1)N1CCC2(CCN(Cc3nccs3)CC2)CC1	> 20 µM
COc1ncc2nc(C)c(=O)n(C[C@H]3CCCO3)c2n1	> 20 µM
O=c1cnc2cnc(Oc3cccc(Cl)c3)nc2n1C1CC1	> 20 µM
CN(C)c1nc(-c2ccccc2C(F)(F)F)nc2ccccc12	> 20 µM
CNc1ccnc(-c2ccccc2OC)n1	> 20 µM
Cc1cccc(CNc2ncncc2-c2ccccc2Cl)c1	> 20 µM
N#Cc1cccc(-c2nccc(NCc3cccs3)n2)c1	> 20 µM
COCCn1c(=O)c(C)nc2cnc(N3CCNCC3)nc21	> 20 µM
COc1cccc(Cn2c(=O)c(-c3cccs3)nc3cnc(OCc4ccccc4)nc32)c1	> 20 µM
CN1CCN(c2ccnc(-c3cccc(NS(C)(=O)=O)c3)n2)CC1	> 20 µM
Cn1cc(-c2nc3cnc(N4CCNCC4)nc3n(CCC#N)c2=O)c2ccccc21	> 20 µM
Cc1noc(C)c1C(=O)N1CCC2(CCN(C(=O)Nc3ccccc3)CC2)CC1	> 20 µM
Cc1nc2cnc(N3CCN(C)CC3)nc2n(C2CC2)c1=O	> 20 µM
CNc1ncncc1-c1c(C)noc1C	> 20 µM
CCNc1ncc2nc(-c3ccc(Cl)cc3)c(=O)n(C[C@H]3CCCO3)c2n1	> 4 µM
COCCn1c(=O)cnc2cnc(Oc3cccc(Cl)c3)nc21	> 20 µM
CN(C)c1ncc2nc(-c3ccc(F)cc3)c(=O)n(Cc3ccc(F)cc3)c2n1	> 20 µM
